Screening data from PubChem.
proKLK7 act = activates the human kallikrein-7 zymogen. purified proKLK7, EDANS-DABCYL substrate fluorescence; 100% is mature enzyme control, 0% vehicle. AID 652039. P49862. activation, % at 7 µM. hit rate 0.9% among 370,000;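 active = activation above the mean of all tested compounds plus 3 SD, computed per campaign excluding outliers beyond control limits, cut at about 13% in these data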
SMARCA2 act = increases SMARCA2 function in MMTV reporter cells; MG213 cells, MMTV-luciferase reporter, dexamethasone, overnight; activation, % at 9.1 µM; hit rate 1% among 370,000; AID 652017; in the data active = activation above about 7.8%
FAS TE block = blocks the thioesterase domain of human fatty acid synthase; P49327; recombinant FAS-TE, OMFH fluorogenic substrate, fluorescence endpoint; inhibition, % at 15 µM; hit rate 0.67% among 360,000; AID 602261;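 active = compounds whose normalised, plate-corrected inhibition of enzyme fluorescence in the single-dose primary screen is 50% or more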
GAA850 FXN act = activators of GAA850 frataxin (FXN) promoter | HEK293 lucGAA850 FXN promoter luciferase reporter, 24 h; percent of 10 µM SAHA response | AID 540364 | activation, % at 6 µM | hit rate 0.56% among 360,000;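 active = activation above the average of all compounds screened plus 3 SD, cutoff fixed separately per campaign, cut at about 7.5% in these data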
GAA30 FXN cntr = activates GAA30 frataxin promoter, counter-screen for GAA850 activators | HEK293 lucGAA30 FXN promoter luciferase, 24 h; DMSO = 0%, 5 µM ipriflavone = 100% | shares compounds with GAA850 FXN act | hit rate 66% among 1,900 | activation, % at 6 µM;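 active = mean activation above the mean of solvent-only control wells plus 3 SD, cut at about 22% in these data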;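 also: counterscreen of GAA850 promoter hits where activity marks nonselective or luminescence artifacts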
GAA850 confirm = confirmation of GAA850 frataxin (FXN) promoter activators. shares compounds with GAA850 FXN act. AID 588351. activation, % at 6 µM. hit rate 86% among 1,900. HEK293 lucGAA850 FXN promoter luciferase reporter, 24 h; 100% = activation by SAHA;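 active = mean activation above a set limit taken from the primary screen, cut at about 8% in these data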
FAS-TE conf = confirmation of human fatty acid synthase thioesterase inhibitors. shares compounds with FAS TE block. inhibition, % at 15 µM. AID 624325. recombinant FAS-TE, OMFH fluorogenic substrate, fluorescence. hit rate 45% among 2,300;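 active = compounds inhibiting the enzyme by at least 50% at 15 µM in any one of the replicates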
SMARCA2 act conf = confirmation of SMARCA2 (BRM) function activators | shares compounds with SMARCA2 act | MG213 cells, MMTV-luciferase with dexamethasone, luminescence, overnight; MG213 cells expressing E1A, Rb sequestered; DMSO wells 0%, reference activator 100% | activation, % at 9.1 µM | hit rate 30% among 3,500 | AID 652260;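 active = activation above its plate's cutoff, the mean activation of tested wells plus 3 SD, cut at about 7.9% in these data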
VP16 Luc act = GAL4-VP16 reporter activation counter-screen; shares compounds with SMARCA2 act; HEK293 GAL4-VP16 pG5luc reporter, luciferase luminescence; scaled: DMSO wells 0%, SAHA wells 100%; activation, % at 9.1 µM; hit rate 41% among 3,500; AID 686939;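 active = activation above the solvent-only control well mean plus 3 SD, averaged across control plates, cut at about 5.2% in these data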
proKLK7 act conf = confirmation of human kallikrein-7 zymogen activators. purified proKLK7, EDANS-DABCYL substrate fluorescence; scaled: vehicle 0, mature enzyme 100. activation, % at 7 µM. shares compounds with proKLK7 act. AID 686949. hit rate 68% among 3,200;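 active = activation, as change over the incubation, above the mean of all tested compounds plus 3 SD, cut at about 13% in these data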
EDANS interfere = counter-screen for kallikrein-7 activators: EDANS-DABCYL optical interference. hit rate 80% among 3,200. activation, % at 7 µM. EDANS-DABCYL substrate fluorescence interference, no enzyme, 4 h; solvent 0%, active enzyme control 100%. AID 686952. shares compounds with proKLK7 act;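 active = activation above the all-compound mean plus 3 SD, ignoring values outside control-based bounds, cut at about 4.8% in these data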;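 also: value is the 4 h activation minus the activation read at time zero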
Of the large screens only hits and unclear results are named; the others gave an inactive call (follow-up assays come after a bar, where shown). Most compounds without a hit are left out; they make up all but 2.9% or so of the library.

CC(=O)Nc1cccc(NC(=O)CSc2ncc(C(=O)Nc3ccccc3)c(=O)n2C)c1	proKLK7 act 100, SMARCA2 act 12, GAA850 FXN act 9.7 | GAA30 FXN cntr inactive | GAA850 confirm 15 | SMARCA2 act conf 28 | VP16 Luc act inactive | proKLK7 act conf inactive | EDANS interfere 13
CCN1CCN(c2cc3c(nn2)Oc2ccccc2N3C)CC1	proKLK7 act 61, GAA850 FXN act 8.4 | GAA30 FXN cntr 140 | GAA850 confirm 42 | proKLK7 act conf 70 | EDANS interfere 67
O=C(OCc1nnc(-c2ccc([N+](=O)[O-])cc2)o1)C1CCN(C(=O)c2ccc(Cl)cc2)CC1	none
COc1cc2c(cc1OC)CN(C(=O)C1(c3ccccc3)CC1)CC2	none
CC(NC(=O)C(C(=O)c1cccc([N+](=O)[O-])c1)n1cc(Cl)ccc1=O)c1ccccc1 (stereo unspecified)	FAS TE block 59 | FAS-TE conf 65
COc1ccc(CNC(=O)/C(C#N)=C2\N=C(NC(=O)c3cccs3)c3ccccc32)cc1	FAS TE block 51 | FAS-TE conf inactive
COc1cc(C2NC(C(=O)O)Cc3c2[nH]c2ccccc32)cc(OC)c1OC (stereo unspecified)	none
C[C@@]12C(=O)N(c3ccc(Br)cc3)C(=O)N1[C@@H]1c3ccccc3OC[C@@H]1[C@H]2c1ccccc1	FAS TE block 60.8 | FAS-TE conf inactive
COc1ccc([C@@H]2[C@@H]3C(=O)N(C(C)(C)C)C(=O)[C@@H]3[C@]3(Cc4ccc(Cl)cc4)C(=O)N(c4ccc(OC)cc4)C(=O)N23)cc1	FAS TE block 92 | FAS-TE conf inactive
CC(C)Cn1c2c(c(O)c(C(=O)Nn3c(Cc4ccccc4)nc4ccccc4c3=O)c1=O)CCCC2	FAS TE block 54 | FAS-TE conf inactive
C[C@]1(C(=O)NCc2cc(F)cc(C(F)(F)F)c2)C=C[C@@H](Cc2ccccc2)N1C(=O)c1ccccc1	FAS TE block 68 | FAS-TE conf inactive
C[C@@H]1CCCCO[C@H](CN(C)C(=O)Nc2ccc3c(c2)OCO3)[C@H](C)CN([C@@H](C)CO)C(=O)c2cc(NS(=O)(=O)c3ccc(Cl)cc3)ccc2O1	FAS TE block 59.1 | FAS-TE conf inactive
NC(=O)C1(N2CCCCC2)CCN(C(=O)c2cccn3c(=O)c4cc(Cl)ccc4nc23)CC1	none
COc1cc(OC)c(C2=NOC(C(=O)NCc3ccc4c(c3)OCO4)C2)cc1Cl (stereo unspecified)	FAS TE block 60 | FAS-TE conf inactive
CC12C(=O)N(c3ccc(OC(=O)c4ccco4)cc3)C(=O)C1C1c3ccccc3C2c2ccccc21 (stereo unspecified)	FAS TE block 60 | FAS-TE conf inactive
Nc1ccc(-c2c3ccc(=O)cc-3oc3cc(O)ccc23)cc1C(=O)O	none
O=C(NCc1ccc2c(c1)OCO2)C1CC(c2ccc(Cl)cc2)=NO1 (stereo unspecified)	none
CCC(C)NC(=O)CSc1nc2c(sc(=S)n2Cc2ccco2)c(=O)n1-c1ccccc1 (stereo unspecified)	FAS TE block 50.7 | FAS-TE conf 52.7
CCN1CCN(S(=O)(=O)c2ccc(Cl)c(C(=O)N(C)Cc3ccc(C(C)(C)C)cc3)c2)CC1	FAS TE block 59 | FAS-TE conf 45
Cc1cccc(N2CCN(C(=O)COc3ccc4ccc(=O)oc4c3)CC2)c1C	FAS TE block 70 | FAS-TE conf 83
COc1ccc(-c2c(C)oc3c(CN4CCCC(C)C4)c(O)ccc3c2=O)cc1OC (stereo unspecified)	none
CCN(C[C@H]1N[C@@](C)(C(=O)OC)[C@H]2C(=O)N(C)C(=O)[C@@H]12)C(=O)Nc1ccccc1	none
C/C(=N/NC(=O)CNC(=O)C1COc2ccccc2O1)c1ccc([N+](=O)[O-])cc1 (stereo unspecified)	none
COc1ccc(-c2ccc(C#N)c(SCC(=O)NCc3ccco3)n2)cc1OC	none
CCCCCCCCNC(=O)/C(C#N)=C/c1ccccc1[N+](=O)[O-]	FAS TE block 57 | FAS-TE conf 73
Cc1[nH]c(=O)[nH]c(=O)c1NS(=O)(=O)c1ccccc1	none
O=C(Cn1cc(C(F)(F)F)ccc1=O)N1CCCc2ccccc21	none
C=CCN1[C@@H](Cc2ccccc2)COc2cc(N3CCSCC3)ccc2S1(=O)=O	none (no result: GAA850 FXN act)
CCN(Cc1ccccc1)C(=O)COC(=O)c1cnc(C)cn1	none
CC[C@@]12C(=O)N(c3cccc(Br)c3)C(=O)N1[C@H](c1cccc(C)c1)[C@@H]1C(=O)N(Cc3ccccc3)C(=O)[C@@H]12	FAS TE block 55.2 | FAS-TE conf inactive
N#CC(=Cc1ccncc1)c1ccccc1	none
CCCCc1cc(=O)oc2cc(C)cc(OCC(=O)N[C@@H](CSCc3ccccc3)C(=O)O)c12	none
COc1ccc(C2=NN(C(=O)CSc3nc(=O)n4cccc(C)c4n3)C(c3ccc(C)cc3)C2)cc1 (stereo unspecified)	FAS TE block 90 | FAS-TE conf inactive
COc1ccc(C2=NN(c3ccc(C(=O)O)cc3)C(c3ccc(OC)c(OC)c3)C2)cc1 (stereo unspecified)	proKLK7 act 67, GAA850 FXN act 11 | GAA30 FXN cntr 31 | GAA850 confirm 19 | proKLK7 act conf 65 | EDANS interfere 63
CCc1ccc(NC(=O)NC2CCCCCCC2)cc1	none
Cc1ccn2cc(C(=O)NCc3ccco3)nc2c1	none
COc1cc(/C=C/C(=O)Nc2ccc3[nH]c(=O)[nH]c3c2)cc(OC)c1OC	none
COC(=O)c1sc2ccccc2c1NC(=O)c1ccc(S(=O)(=O)N2CCCC(C)C2)cc1 (stereo unspecified)	FAS TE block 51.8 | FAS-TE conf inactive
CCOc1ccc(NC(=O)c2cccc(-n3cnnn3)c2)cc1	none
Cc1ccc(-c2cc(C(F)F)n3ncc(C(=O)N4CCc5ccccc54)c3n2)cc1	FAS TE block 52 | FAS-TE conf inactive
COc1ccccc1-n1c2nc3ccccc3nc2c2c(=O)n(-c3cc(C)cc(C)c3)cnc21	FAS TE block 92 | FAS-TE conf inactive
O=C1OCCN1C(=O)[C@H]1[C@H](c2ccc(F)cc2)C(c2ccc(F)cc2)=NN1c1ccccc1	FAS TE block 74 | FAS-TE conf inactive
COc1cc(C(=O)NC(=S)Nc2ccccc2[N+](=O)[O-])cc(OC)c1OC	FAS TE block 65 | FAS-TE conf inactive
